# RBX1-CUL1 inh: inhibitors of human ROC1-CUL1 ubiquitin ligase activity; inhibition, % at 10 µM; actives 0.6% (n = 140,000); E3 ubiquitin-protein ligase RBX1 (Homo sapiens) + Cullin-1 (Homo sapiens), P62877+Q13616; in vitro K48 di-Ub FRET, acceptor:donor ratio, 45 min; in the data active = inhibition above about 25%
# Target sequence (P62877 whole entry, looked up): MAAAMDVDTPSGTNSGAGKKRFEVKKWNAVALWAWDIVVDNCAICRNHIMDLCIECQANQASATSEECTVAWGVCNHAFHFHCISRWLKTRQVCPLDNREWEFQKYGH
# Target sequence (Q13616 whole entry, looked up): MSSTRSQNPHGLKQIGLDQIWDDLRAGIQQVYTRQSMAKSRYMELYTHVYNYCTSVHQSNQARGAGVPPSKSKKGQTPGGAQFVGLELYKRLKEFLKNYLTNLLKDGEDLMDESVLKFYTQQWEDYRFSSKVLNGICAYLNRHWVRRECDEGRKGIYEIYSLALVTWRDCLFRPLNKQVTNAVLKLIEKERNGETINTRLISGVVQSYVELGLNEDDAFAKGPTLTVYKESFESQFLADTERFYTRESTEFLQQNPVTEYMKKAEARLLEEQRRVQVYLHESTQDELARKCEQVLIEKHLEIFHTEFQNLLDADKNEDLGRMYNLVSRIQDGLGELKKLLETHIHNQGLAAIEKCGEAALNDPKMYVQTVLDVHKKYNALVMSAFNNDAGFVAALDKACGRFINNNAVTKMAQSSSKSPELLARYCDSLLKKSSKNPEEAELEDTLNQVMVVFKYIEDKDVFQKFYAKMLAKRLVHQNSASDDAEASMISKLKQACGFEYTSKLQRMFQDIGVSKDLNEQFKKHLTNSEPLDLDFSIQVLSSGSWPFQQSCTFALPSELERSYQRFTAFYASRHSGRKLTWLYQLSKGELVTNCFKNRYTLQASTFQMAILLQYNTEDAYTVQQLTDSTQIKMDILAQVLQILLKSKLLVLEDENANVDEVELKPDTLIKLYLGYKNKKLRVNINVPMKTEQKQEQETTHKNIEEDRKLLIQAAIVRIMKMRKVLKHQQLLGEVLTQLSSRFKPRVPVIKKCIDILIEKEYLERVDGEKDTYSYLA
# Starred values were filed as active, the others as inactive. The entries come from a sample that favours hits as a whole.
SMILES,RBX1-CUL1 inh
Clc1ccccc1-c1nnc2sc(/C=C/c3ccco3)nn12,96*
CCOC(=O)c1c(C)n(-c2ccccc2)c2ccc(OC(=O)c3ccccc3Cl)cc12,-2
Cc1cc(C)c(NC(=O)c2ccc(-c3ccccc3)cc2)c(C)c1,-5
O=C(O)CSc1cc(NS(=O)(=O)c2ccc(Br)cc2)c2ccccc2c1O,102*
CCS(=O)(=O)Nc1cc(C(=O)N(C)C(C)c2nccs2)c2c(c1)nc(-c1ccccc1)n2C (stereo not given),4
Cc1nnc(NC(=O)Cc2ccc(Cl)cc2)s1,-2
CC(=O)Oc1ccc(O)c2c1C(=O)C=CC2=O,105*
Cc1ccc(N2C(=O)/C(=C/c3cccn3-c3cccc(C(=O)O)c3)C(=O)NC2=S)c(C)c1,97*
COc1ccc(CNc2nc3c(-c4cccc(F)c4)nnn3c3ccccc23)cc1,2
COc1ccc(C2C3C(=O)CC(C)(C)CC3=NC3=NC(SCc4ccccc4)=NC(=O)C32)cc1 (stereo not given),10
COC(=O)c1cccc(-c2ccc(/C=C3/C(=O)NN(c4ccc(C)cc4)C3=O)o2)c1,15
O=C1S/C(=C\c2cc(Br)cc(Cl)c2O)C(=O)N1Cc1ccc(F)cc1,40*
Cc1cccc(OCCCOc2c(Cl)cc(Cl)cc2/C=C2\C(=O)NN(c3ccccc3)C2=O)c1,7
CCOc1cc(/C=C2\SC(=S)N(c3cccc(Cl)c3)C2=O)ccc1OCC(=O)O,33*
COc1ccc2c(c1)Cc1sc(NC(=O)c3ccccc3C)nc1-2,32*
C=CCn1c(SCC(=O)Nc2cccc(C(F)(F)F)c2)nc2sc3c(c2c1=O)CCC3,-5
COC(=O)CN1C(=O)S/C(=C/c2ccc(-c3cccc(C(=O)O)c3C)o2)C1=O,7
CC(C)(C)c1cc(=O)[nH]c(N2CCN(Cc3ccc4c(c3)OCO4)CC2)n1,9
CN1C(=O)CC(=NC(=O)c2ccc(Br)o2)N(C)C1=O,-7
CN(C)c1ccc(/C=C2\N=C(c3ccccc3)N(NC(=O)c3ccccc3Br)C2=O)cc1,40*
CSc1ncnc2c1sc1nc(-c3cccs3)cc(C(F)(F)F)c12,-3
CCOC(=O)c1[nH]c(=O)[nH]c1CN1CCCC1c1ccc(C(=O)NC)s1 (stereo not given),2
CC(=O)Nc1cccc2c1C(=O)N(c1cccc(C(=O)O)c1)C2=O,-15
O=C(c1ccco1)N1CCC2(CCCN(Cc3ccccc3F)C2=O)C1 (stereo not given),-7
S=c1[nH]c(=S)c2c3c(sc2[nH]1)CCC3,-13
SMILES,RBX1-CUL1 inh
CS(=O)(=O)c1ncc(CN2CCCC2c2nccs2)n1Cc1ccccc1F (stereo not given),9
O=C1NN(c2cccc(Cl)c2)C(=O)/C1=C/c1ccc(O)cc1,11
Cc1sc2nc(SCC(=O)c3ccc(O)c(O)c3)[nH]c(=O)c2c1C,67*
Cc1ccc(NC(=O)c2c(N)sc3c2CCC3)cc1,-3
CCOC(=O)C1=C(c2ccccc2)N=c2s/c(=C/c3ccccc3O)c(=O)n2C1c1ccc2c(c1)OCO2 (stereo not given),0
O=C(Nc1cc2nc3ccccc3nc2cc1NC(=O)c1cccc([N+](=O)[O-])c1)c1cccc([N+](=O)[O-])c1,0
O=C1NC(=S)N(c2ccc(Br)cc2)C(=O)/C1=C/c1cccn1-c1ccccc1,1
COc1ccc(Cl)cc1NC(=O)c1c(NCc2ccc(C)o2)sc2c1CCC(C)C2 (stereo not given),-3
c1ccc(N2CCN(C3CCCN(Cc4cccc5cccnc45)C3)CC2)cc1 (stereo not given),-7
Cc1ccccc1C(=O)Nc1sc2c(c1C(=O)O)CCC(C(C)(C)C)C2 (stereo not given),-4
O=C1C(Cc2c[nH]c3ccccc23)NC(=S)N1c1ccc(F)cc1 (stereo not given),-3
O=C(O)C1CC=CCC1C(=O)Nc1ccc2ccccc2c1 (stereo not given),-6
Cc1ccc(NC(=O)c2c(NC(=O)C(C)(C)C)sc3c2CCCC3)c(C)c1,-5
Cc1ccc(NC(=O)/C=C\c2cnn(C)c2)c(C)c1,-6
O=C1C(=Cc2ccc(-c3cc(Cl)ccc3Cl)o2)C(=O)N(c2ccccc2)C(=S)N1c1ccccc1,-11
CCOC(=O)C1=C(C)N=c2s/c(=C\c3cc(I)c(O)c(OC)c3)c(=O)n2C1c1ccc(OC)cc1 (stereo not given),46*
O=C1CC(=Nc2cccc3cc(S(=O)(=O)O)ccc23)c2ccccc2C1=O,80*
Cc1ccc(/C=N/NC(=O)CSc2nnc(-c3ccc(Br)cc3)n2C)cc1,-1
Cc1cccc(OCC(=O)NNc2ccc([N+](=O)[O-])cc2[N+](=O)[O-])c1,30*
O=C1N=C(Cc2ccc(-c3ccccc3)o2)C(=O)N1Cc1ccc(Cl)cc1,6
Cc1cc(/C=c2/sc3n(c2=O)C(c2ccc(F)cc2)C2=C(N=3)c3ccccc3CC2)c(C)n1-c1ccc(C(=O)O)cc1 (stereo not given),0
CCOc1cc(/C=C2\C(=O)N(c3ccccc3)C(=S)N2c2ccc(CC)cc2)c(Br)cc1O,3
COC(=O)c1cccc(-n2c(C)cc(/C=C3\SC(=O)N(Cc4ccc(F)cc4)C3=O)c2C)c1,-2
CC(C)C1=NN2C(=N)/C(=C\c3cn(Cc4cccc5ccccc45)c4ccccc34)C(=O)N=C2S1,9
CCOC(=O)COc1cc(Br)c(/C=C2/SC(=O)N(CC)C2=O)cc1OC,-7
SMILES,RBX1-CUL1 inh
CC(=O)c1ccc(N2N=C(C)C3=S2N(c2ccc(C(C)=O)cc2)N=C3C)cc1,5
Cc1cc([N+](=O)[O-])c(N)n[n+]1[O-],-2
Cc1cccc(CC(=O)Nc2ccc(S(N)(=O)=O)cc2)c1,0
O=C(O)c1ccccc1-c1occ(C(=O)c2ccccc2)c1C(=O)O,9
Cc1cccc(-n2c(C)c(C)n3c4c(=O)n(C)c(=O)n(C)c4nc23)c1,26*
CCN=C1CC=CC=C(C(=O)/C=C/c2ccccc2C)C1=O,73*
CCN=C1CC=CC=C(C(=O)/C=C/c2ccccc2Cl)C1=O,3
C#CCSc1nc2c(c(=O)n1Cc1ccccc1)C1(CCCCC1)Cc1ccccc1-2,-7
Cc1cccc(/C=C2/SC(=O)N(Cc3ccccc3C#N)C2=O)n1,-1
CCC(CC)C(=O)NCC1Cc2cccc(-c3ncccc3C)c2O1 (stereo not given),2
CC1=NN(c2ccc(S(N)(=O)=O)cc2)C(=O)C1=Nc1ccc(N(C)C)cc1,64*
O=C1/C(=C\c2ccccc2)CCC/C1=C\c1ccccc1,-1
CC1CCCN(S(=O)(=O)c2ccc(OC(F)(F)F)cc2)C1 (stereo not given),10
O=C(O)CN1C(=O)/C(=C/c2ccc(F)c(Br)c2)SC1=S,0
CCCOC(=O)c1ccc(NC(=O)C2C(=O)c3ccccc3N(CCC)C2=O)cc1 (stereo not given),-2
C/C=C/CN1N=C(C)C(C)n2c1nc1c2c(=O)n(C)c(=O)n1C (stereo not given),-5
C=CCOc1ccc(Br)cc1/C=C/c1[nH]c(=O)[nH]c(=O)c1[N+](=O)[O-],42*
COc1c(Cl)cc(Cl)cc1C(c1nnnn1-c1c(C)cccc1C)N(C)C=O (stereo not given),4
COC(=O)C1C(=N)OC2=C(C(=O)CCC2)C1c1cccnc1 (stereo not given),4
Cc1cccc(CN2CCC(C(=O)Nc3ccc(F)cc3)CC2)c1,5
Cc1ccc(CNC(=O)N=C2CN(CC(C)C)C(=O)c3ccccc32)cc1,2
COc1ccc(N)c(CC2c3ccccc3CCN2C)c1 (stereo not given),1
O=C1NN(c2ccc(Cl)c(Cl)c2)C(=O)/C1=C/c1ccc(Cl)cc1Cl,13
CCOC(=O)Nc1ccc(Br)cc1F,3
